Rows were chosen to be rich in hits. Some 3.5% of all compounds tested hit in one or more screens of this group.
FBW7 act = activators of human E3 ligase FBW7. Q969H0. AlphaScreen FBW7–phospho-cyclin E peptide binding, activator screen. normalized activity (activation), % at 26.1 µM. 0.13% of 650,000 active. AID 1259310; in the data active = normalized activity above about 1.9%;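 also: purified mutant Fbw7 with reduced substrate affinity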
Target sequence (Q969H0 whole entry, looked up): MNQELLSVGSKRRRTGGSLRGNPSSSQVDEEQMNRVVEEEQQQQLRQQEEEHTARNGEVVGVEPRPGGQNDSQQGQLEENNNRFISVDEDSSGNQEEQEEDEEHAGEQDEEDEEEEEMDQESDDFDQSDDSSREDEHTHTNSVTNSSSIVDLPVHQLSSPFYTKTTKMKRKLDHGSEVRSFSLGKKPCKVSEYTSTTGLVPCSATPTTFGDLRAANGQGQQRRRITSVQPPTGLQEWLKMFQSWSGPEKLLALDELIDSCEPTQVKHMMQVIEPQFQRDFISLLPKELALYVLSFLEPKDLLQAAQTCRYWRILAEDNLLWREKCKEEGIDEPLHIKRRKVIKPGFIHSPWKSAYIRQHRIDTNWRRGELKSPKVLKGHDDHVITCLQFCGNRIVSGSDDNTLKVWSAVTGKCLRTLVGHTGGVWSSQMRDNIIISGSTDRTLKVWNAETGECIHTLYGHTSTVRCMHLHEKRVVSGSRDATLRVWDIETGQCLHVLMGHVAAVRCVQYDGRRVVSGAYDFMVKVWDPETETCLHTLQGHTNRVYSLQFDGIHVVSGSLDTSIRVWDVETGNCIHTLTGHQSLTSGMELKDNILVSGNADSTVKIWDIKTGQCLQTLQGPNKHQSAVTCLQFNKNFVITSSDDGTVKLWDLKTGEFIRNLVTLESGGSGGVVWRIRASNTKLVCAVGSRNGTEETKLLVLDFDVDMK
GPR151 activ = human GPR151 activation; PathHunter beta-arrestin GPR151 cells, luminescence; Q8TDV0; 1% of 650,000 active; activation, % at 11.2 µM; in the data active = activation above about 4.9%
TEAD-YAP inh = TEAD-YAP interaction inhibition; 1.4% of 640,000 active; HEK-TIYL cells, TEAD-Gal4/YAP UAS-luciferase luminescence; inhibition, % at 9.12 µM; AID 1259422; in the data active = inhibition above about 32%
MITF inh = blocks human microphthalmia-associated transcription factor; O75030; inhibition, % at 2.6 µM; AlphaScreen MITF homodimerization, bead proximity signal; 0.91% of 650,000 active; AID 1259374; in the data active = inhibition above about 50%
A number is an active result; – = inactive.

SMILES | FBW7 act | GPR151 activ | TEAD-YAP inh | MITF inh
CCCCOc1ccc(S(=O)(=O)N2CCSC2c2cc(Br)ccc2OC)cc1 (centres undefined) | – | – | – | –
CCc1c(C(=O)NCCc2ccc(C)cc2)[nH]c(C)c1C(C)=O | – | – | – | –
Cc1cc(C)cc(N2C(=O)CS(=O)(=O)C2c2cccc(Br)c2)c1 (centres undefined) | – | – | – | –
COc1cc(-c2cnc3ccc(NCCCO)nn23)ccc1O | – | – | 75 | –
NC(=O)N1CCn2c3c(c4cc(C5CCCCC5)ccc42)CCCC31 (centres undefined) | – | – | – | –
O=C(Cc1n[nH]c(=O)[nH]c1=O)N/N=C/c1ccc(Cl)cc1Cl | – | – | – | –
O=C(NC1CC1)c1ccc(-c2nc(NCc3ccccc3)c3ncn(-c4ccccc4)c3n2)cc1 | – | – | – | –
O=C(C1CC1)N1CCc2ccc(NS(=O)(=O)c3ccc4c(c3)OCCO4)cc21 | – | – | 48.1 | –
CCCn1c(=S)[nH]c2cc(C(=O)N3CC=C(c4ccccc4)CC3)ccc2c1=O | – | – | – | –
O=C1N=C(N2CCCC2)S/C1=C\C=C\c1ccccc1 | – | – | 78 | –
CCN(CC)S(=O)(=O)c1ccc(O)c([N+](=O)[O-])c1 | – | – | – | –
O=S(=O)(NCc1ccncc1)c1cccc(Cl)c1Cl | – | – | 35 | –
COc1ccc(NS(=O)(=O)c2cc(Br)cc3c2N(C(C)=O)CC3)cc1 | – | – | 44 | –
Cc1ccc(NC(=O)c2sc3nc4c(cc3c2N)C(=O)CCC4)cc1C | – | – | 65 | –
Cc1nnnn1/C(=C\c1ccccc1)C(=O)N[C@H](c1nc2ccccc2[nH]1)C(C)C | – | – | 49 | –
O=C1CCCN1CCCNc1nc(Nc2ccccc2)nc2c1ncn2-c1ccccc1 | – | – | 39 | –
O=C(O)c1ccccc1-c1ccccc1C(=O)Nc1ccccc1 | – | – | – | –
Cc1ccc(S(=O)(=O)N2CCN(c3ccc(F)cc3)CC2)c(C)c1 | – | – | – | –
CC(C)N1CCc2c(sc(NC(=O)c3nc4ccccc4s3)c2C#N)C1 | – | – | – | –
O=C(NNC(=O)c1cccc(Br)c1)c1ccc(F)cc1 | – | – | – | –
COc1ccc(S(=O)(=O)N2CCCc3ccccc32)cc1C | – | – | 37 | –
O=C(COc1ccc(Cl)cc1)Nc1ccc(Br)cn1 | – | – | – | –
O=C(CSc1n[nH]c(=O)n1Cc1ccccc1)Nc1ccc(F)c([N+](=O)[O-])c1 | – | – | – | –
O=C(O)c1cccc2c1NC(c1ccc(Br)cc1)C1CC=CC21 (centres undefined) | – | – | – | –
COc1cc(/C=C2/C(=O)ON=C2c2ccccc2)ccc1O | – | – | – | 69.4
SMILES | FBW7 act | GPR151 activ | TEAD-YAP inh | MITF inh
CCOC(=O)c1cnc2ccc(OCC)cc2c1Nc1ccccc1C | – | – | – | –
COc1cc(Nc2cc(Nc3ccccn3)nc(N)n2)cc(OC)c1OC | – | – | 44 | –
O=C(NNC(=O)c1cc2cc(Br)ccc2oc1=O)c1ccc(O)cc1O | – | – | 34.1 | –
Cc1c(C(=O)Nc2ccc(Oc3ccccc3)cc2)sc2ncn(CC(=O)Nc3ccc(C(C)C)cc3)c(=O)c12 | – | – | – | –
CCOC(=O)c1ccc(CN(Cc2ccc(C)cc2)S(=O)(=O)c2cc(Cl)cc(Cl)c2)cc1 | – | – | – | –
Cc1ccc(S(=O)(=O)N/N=C/c2sc3ccccc3c2O)cc1 | – | – | 51.0 | –
CCOCCCNc1ncnc2c1cnn2C | 1.9 | – | – | –
CCN(CC)c1cc(-c2ccccc2)nc(-c2ccccn2)n1 | – | – | 47 | –
Oc1c(CN2CCCCCC2)cc(Cl)c2cccnc12 | – | – | 51 | –
CCOc1nc(NCCN2CCOCC2)nc(Nc2ccc(I)cc2C)n1 | – | – | – | –
Cc1ccc(/C=C2/SC(=S)N(CN3CCOCC3)C2=O)o1 | – | – | – | 78.4
Cn1nc(-c2ccc([N+](=O)[O-])cc2)nc2c(=O)n(C)c(=O)nc1-2 | – | – | 55 | –
O=C(NN1C(=O)/C(=C/c2ccc(O)cc2)SC1=S)c1cccc(O)c1 | – | – | – | –
COc1ccc(C(=O)NC2CC2)cc1OC1CCN(C2CCCCCC2)CC1 | – | – | – | –
O=C(O)c1ccc2c(c1)C1C=CCC1C(c1ccccc1F)N2 (centres undefined) | – | – | – | 56
O=S(=O)(NNC(=S)NCC1CCCO1)c1cc(Cl)ccc1Cl (centres undefined) | – | – | – | –
CC(C)N1CCc2c(sc(NC(=O)c3cc4ccccc4oc3=O)c2C(N)=O)C1 | – | – | 62 | –
CCOC(=O)C1(NC(=S)N2CCOCC2)Sc2cc(C)ccc2NC1=O (centres undefined) | – | – | 52.4 | –
Cc1ncn(-c2ccc(Nc3ncc4cccc(-c5cccc(F)c5)c4n3)cc2)n1 | – | – | – | –
CCCNC(=O)c1cc(S(=O)(=O)N2CCc3ccccc32)cn1C | – | – | 32 | –
O=C1CCCC2=C1C(c1ccccc1)Nc1ccc(C(=O)c3ccccc3)cc1N2 (centres undefined) | – | – | 35.5 | –
Nc1cc(Br)c2c(c1)OCCO2 | – | – | 65.9 | –
COc1ccccc1NC(=O)COC(=O)CN1C(=O)C2CCCCC2C1=O (centres undefined) | – | – | – | –
CC(=O)Nc1ccccc1NC(=O)c1cc([N+](=O)[O-])ccc1Cl | – | – | – | –
COc1ccc(NC(=O)c2cccc(N3C(=O)c4ccc(C(=O)O)cc4C3=O)c2)c(OC)c1 | – | – | – | –
SMILES | FBW7 act | GPR151 activ | TEAD-YAP inh | MITF inh
CCOC(=O)C1=C(O)/C(=C/c2ccc(C)o2)SC1=Nc1cccc(Cl)c1 | – | – | – | –
c1ccc(Nc2nc(Nc3ccc4ncccc4c3)nc3c2ncn3-c2ccccc2)cc1 | – | – | 42.1 | –
COc1ccc(/C=C2/C(=O)NC(=O)N(Cc3ccco3)C2=O)cc1C | – | – | – | 58.8
COc1cccc(C2=CC(c3cc(OC)c(OC)c(OC)c3)n3ncnc3N2)c1 (centres undefined) | – | – | 68 | –
Cc1cc(C)nc(SCc2cc(=O)c(OC(=O)c3cc(Cl)ccc3Cl)co2)n1 | – | – | – | –
COc1ccc(/C=C2\SC(=Nc3cccc4ccccc34)NC2=O)c(OC)c1 | – | – | 58.6 | –
CCOC(=O)N1CCc2c(sc(NC(=O)c3ccccc3Br)c2C#N)C1 | – | – | 53 | –
Cc1ccccc1C(NC(=O)C1CCN(C(=O)c2ccoc2)CC1)c1ncccc1C (centres undefined) | – | – | – | –
CN1C(=O)c2ccc(NC(=O)c3ccccc3Br)cc2C1=O | 2.0 | – | – | –
COc1ccc(CNc2cc(C)nc(Nc3ccc(N4CCOCC4)cc3)n2)cc1 | – | – | 37 | –
O=C(OCC(=O)N1CCCCCC1)c1cc(O)c(O)c(O)c1 | – | – | – | 90.7
CC[N+]1=C(C)C(C)(C)c2cc(C)ccc21 | – | – | 50 | –

Screens (PubChem)
